From PubChem BioAssay AID1851 (National Center for Advancing Translational Sciences (NCATS), 2009) come the findings set out here.

The structures appear in SMILES notation. The whole screen tested about 16,000 compounds, of which about 4,000 (25%) were called active. Roughly 26% stayed inconclusive and do not appear here. These entries were drawn from the full list. Unmarked numbers belong to inactive results. Calls follow the shape of the dose curve; as a rule, active = well fitted curve in the direction sought with a large enough effect; inconclusive = small, poorly fitted or top-dose-only effect, or effect the other way; inactive = no such curve, though single readings can be large or run the other way.
% is scaled to controls: 0 for no effect and ±100 for the full control effect.

In this assay the target is Cytochrome P450 2C9 (Homo sapiens) (UniProt P11712). The experiment in a line: Cytochrome panel assay with activity outcomes. The following applies: recombinant CYP, pro-luciferin dealkylation, luminescence, p450-cyp2c9; series mostly up to 57.1 µM.
Chain of Cytochrome P450 2C9 (Homo sapiens) (P11712 whole entry, looked up): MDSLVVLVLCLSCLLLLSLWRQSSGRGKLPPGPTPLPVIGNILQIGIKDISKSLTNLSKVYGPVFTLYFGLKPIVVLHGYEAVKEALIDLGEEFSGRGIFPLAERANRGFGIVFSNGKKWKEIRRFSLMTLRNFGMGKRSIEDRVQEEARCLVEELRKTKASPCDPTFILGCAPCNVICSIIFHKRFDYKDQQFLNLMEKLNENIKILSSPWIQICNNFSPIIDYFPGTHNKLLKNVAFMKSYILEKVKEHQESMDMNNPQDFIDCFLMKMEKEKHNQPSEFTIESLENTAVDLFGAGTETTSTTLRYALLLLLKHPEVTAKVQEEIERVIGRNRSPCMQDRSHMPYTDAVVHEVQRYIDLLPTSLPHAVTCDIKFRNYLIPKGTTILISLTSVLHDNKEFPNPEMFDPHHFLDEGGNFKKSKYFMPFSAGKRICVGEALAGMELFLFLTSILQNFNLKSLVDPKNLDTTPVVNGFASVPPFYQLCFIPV
On to `C[C@H]1/C=C\CC(=O)OC[C@H](C)C(=O)N2CCC[C@@H]2C(=O)OC1`, for which the activity, negative = inhibition was 4.32% [at 11.4 µM]. The same measure, in the same setting: for `O=C(O)C[C@H](NC(=O)CP(=O)(O)O)C(=O)O.[NH-][C@@H]1CCCC[C@@H]1[NH-].[Pt]` the value was -7.92% [at 11.4 µM]; for `COc1ccc(CNc2ccnc(-c3ccccc3OC)n2)c(OC)c1`, 14.7% [at 2.29 µM]. As for `Cc1ccc(N(C(=O)Cn2nnc(-c3ccc(F)cc3)n2)C(CC(C)C)C(=O)NCC2CCCO2)cc1` (stereo unspecified), the AC50 is 3.98 µM (active). Regarding `Cc1nn(CC(O)COc2ccc3c(c2)CCC3)c(C)c1Br` (stereo unspecified), the AC50 entry is “inactive”. Take `CN(C)c1cc(=O)n2c(n1)SCCC2`: the AC50 result is “inactive”.

As for `COC(=O)c1cccc(NC(=O)CCCOc2ccccc2)c1`, the AC50 is 3.16 µM (active). Regarding `CCOc1cccc(NC(=O)CSc2nc(C)c3c(c2C#N)CCCC3)c1`, the AC50 result is “inactive”.

Consider `Cc1ccc2nc(Nc3ccccc3O)nc(-c3ccccc3)c2c1`, for which the AC50 is 8.91 µM (active).

With `CS(=O)(=O)c1nc2ccccc2n1Cc1ccccc1`, the AC50 entry was “inactive”.

Consider `Nc1nc(Cl)nc2c1ncn2[C@@H]1O[C@@H](CO)[C@@H](O)[C@H]1O`, for which the AC50 entry was “inactive”. `Clc1ccccc1CSc1nnc(-c2ccncc2)o1`: the concentration at half-maximal activity (AC50) is 0.447 µM (active). In the case of `COC(=O)[C@@]1(Cc2ccc(OC)cc2)[C@H]2c3cc(C(=O)N4CCCC4)n(CCc4c[nH]c5ccc(O)cc45)c3C[C@H]2CN1C(=O)c1ccccc1`, the half-maximal activity concentration (AC50) is 3.16 µM (active).

With `COc1ccc(CC(=O)Nc2cccc(-c3nnc(-c4ccco4)o3)c2)cc1`, the half-maximal activity concentration (AC50) was 0.316 µM (active).

On to `CC(=O)Nc1ccc(S(=O)(=O)NC2(C(F)(F)F)NC(=O)N(c3ccc(Cl)cc3)C2=O)cc1` (stereo unspecified), for which the half-maximal activity concentration (AC50) was 10 µM (active). For the compound `COc1ccc(CCNC(=O)Cn2cnc3c2c(=O)n(C)c(=O)n3C)cc1OC`, the AC50 result is “inactive”. In the case of `CCCn1nc2cc(C(=O)NCc3ccccc3OC)ccc2c1OCC`, the AC50 result was “inactive”. For `CC1CCCC(C)N1C(=O)C1CC(c2ccc(F)cc2)=NO1` (stereo unspecified), the AC50 was 10 µM (active). As to `O=C(CCN1C(=O)c2ccccc2C1=O)NC(=S)Nc1cccc(Cl)c1`, the AC50 was 10 µM (active). Same read-out and setting: under `O=C(Oc1ccccc1)N1CCC2(CC1)CCN(c1cccc(-c3ccccc3)c1)CC2` stands “inactive”. Turning to `N=C(N)C(N=Nc1ccccc1)C(=N)N` (stereo unspecified), the activity, negative = inhibition is 11.9% [at 11.4 µM].

On to `CC(C)(C)NS(=O)(=O)c1ccc(NC(=O)c2cc(-c3ccccc3)nc3ccccc23)cc1`, for which the AC50 is 6.31 µM (active). With `Cc1ccc(NC(=O)CN2C(=O)S/C(=C\c3cccn3C)C2=O)cc1`, the AC50 result is “inactive”.

Take `O=C(Cc1ccc(S(=O)(=O)N2CCOCC2)s1)Nc1nc2c(s1)CCCC2`: the AC50 was 15.8 µM (active). Take `CS(=O)(=O)N1CCC2(CCN(C(=O)Nc3cccc(F)c3)CC2)CC1`: the AC50 entry is “inactive”.

In the case of `O=c1c(O)c(-c2ccc(O)c(O)c2)oc2cc(O)cc(O)c12`, the AC50 entry was “inactive”. `CCS(=O)(=O)Nc1ccc(C2=NN(C(=O)c3ccco3)C(c3ccc(C)cc3)C2)cc1` (stereo unspecified): the concentration at half-maximal activity (AC50) is 2.24 µM (active). Still for that read-out and setting: for `Cn1nc(C(F)(F)F)c(/C=N/OC(=O)c2ccccc2Cl)c1SCc1ccc(Cl)cc1` the value was 3.98 µM (active). Consider `COC(=O)C1(C)C=C2C(=C(c3ccccc3)C(=O)C2C)CN1` (stereo unspecified), for which the AC50 is 10 µM (active). In the case of `O=C1c2ccccc2C(=O)N1CCCSc1ccccc1`, the activity, negative = inhibition is -22.7% [at 11.4 µM]. For the compound `CCC(Sc1nc2n[nH]c(C)c2c(=N)n1-c1cccc(Cl)c1)C(=O)NCCOC` (stereo unspecified), the AC50 was 4.47 µM (active). Take `Cc1cnc(CNc2ncnc3ccc(-c4ccccc4C(F)(F)F)cc23)cn1`: the activity, negative = inhibition was -21.8% [at 2.29 µM]. On to `CCCN(C(=S)Nc1ccccc1)C1CCS(=O)(=O)C1` (stereo unspecified), for which the AC50 result is “inactive”. Same read-out and setting: under `C[C@@H](N)C(=O)O` stands “inactive”. For the compound `Cc1ccc(-c2nn(-c3ccccc3)cc2/C=N/NS(=O)(=O)c2ccccc2)cc1`, the concentration at half-maximal activity (AC50) was 7.94 µM (active). On the same count and under the same terms, under `Cc1ccccc1C(=O)Oc1ccc(Br)cc1C(=S)N1CCCC1` stands 11.2 µM (active). With `COc1ccc(C2/C(=C(/O)c3ccccc3)C(=O)C(=O)N2c2ccccn2)c(OC)c1` (stereo unspecified), the concentration at half-maximal activity (AC50) is 15.8 µM (active). `CC[N+](C)(CC)CCOC(=O)C1c2ccccc2Oc2ccccc21`: the AC50 result is “inactive”. With `CO[C@@]12C[C@@H](COC(=O)c3cncc(Br)c3)CN(C)[C@H]1Cc1cn(C)c3cccc2c13`, the AC50 result is “inactive”. With `OCCN1CCN(CC/C=C2\c3ccccc3Sc3ccc(C(F)(F)F)cc32)CC1`, the AC50 entry was “inactive”. For `CN(C)c1ccc(-c2cc(NCc3ccccc3)ncn2)cc1`, the activity, negative = inhibition was -5.31% [at 2.29 µM]. Turning to `N#CCCSC(=S)[C@H]1CCCC1=N`, the activity, negative = inhibition was -3.69% [at 11.4 µM].

Take `COc1ccc2c(=O)cc(-c3ccncc3)oc2c1OC`: the activity, negative = inhibition was -7.78% [at 11.4 µM]. Regarding `N#Cc1cccc(-c2nc(NCCN3CCOCC3)c3ccccc3n2)c1`, the activity, negative = inhibition is 5.64% [at 2.29 µM]. For `Cc1nnc(S(=O)(=O)c2ccc(N=Nc3c(N)nc(N)nc3N)cc2)s1`, the activity, negative = inhibition is -2.75% [at 11.4 µM]. For the compound `CN1CCN(C2CC(=O)N(Cc3ccc(N4CCCC4=O)cc3)C2=O)CC1` (stereo unspecified), the AC50 result was “inactive”. Take `Cc1[nH]n(C(C)(C)C)c(=O)c1Sc1ccccc1`: the AC50 was 7.08 µM (active).

For `Fc1ccc(-c2cnc(-c3cccs3)o2)cc1`, the half-maximal activity concentration (AC50) was 12.6 µM (active). Turning to `CCCOc1ccc(C(=O)NC(=S)Nc2nc3ccc(C)cc3s2)cc1`, the AC50 entry was “inactive”. For `O=C1CCCC=C1[C@H](O)c1ccc([N+](=O)[O-])cc1`, the activity, negative = inhibition is -18.1% [at 11.4 µM]. In the case of `CC(=O)OCC(=O)[C@@]1(O)CC[C@@H]2[C@H]3CCC4=CC(=O)CC[C@]4(C)[C@]3(F)[C@@H](O)C[C@@]21C`, the AC50 entry is “inactive”.

On to `CC(C)(C)c1ccc(COC(=O)CNC(=O)CNC(=O)Cc2ccccc2)cc1`, for which the AC50 entry is “inactive”. `Cc1ccc(N(C(=O)c2csnn2)C(C(=O)NC(C)(C)C)c2cccs2)cc1` (stereo unspecified): the AC50 entry was “inactive”.

Turning to `O=c1c(-c2cccs2)nc2cncnc2n1Cc1ccccc1`, the AC50 is 1.26 µM (active). Take `CCNc1ncc2nc(-c3ccc(F)cc3)c(=O)n(-c3ccccc3)c2n1`: the AC50 result is “inactive”.

Turning to `CCCc1cc(=O)[nH]c(=S)[nH]1`, the AC50 result was “inactive”.

Take `COc1ccccc1CNc1ncnc2ccc(-c3ccccc3CN(C)C)cc12`: the activity, negative = inhibition was -2.92% [at 2.29 µM].

For `CC(C)N=C(N)/N=C(\N)Nc1ccc(Cl)cc1`, the AC50 entry is “inactive”.

As to `C[C@@H](CCc1ccc(O)cc1)NCCc1ccc(O)c(O)c1`, the AC50 result was “inactive”. As for `COc1ccc(S(=O)(=O)N2CCCCCC2)cc1N(C)S(=O)(=O)c1ccc(Cl)cc1`, the concentration at half-maximal activity (AC50) is 4.47 µM (active).

With `Nc1nc(SCc2ccc([N+](=O)[O-])cc2)c2ncn([C@@H]3O[C@@H](CO)[C@@H](O)[C@H]3O)c2n1`, the AC50 result is “inactive”. As for `COc1ccc(NC(=O)N2CCC3(CC2)CCN(C(=O)c2cccn2C)CC3)cc1`, the AC50 entry is “inactive”. Same read-out and setting: under `FC(F)(F)c1cnc(N2CCC(=NOCc3ccc(Cl)cc3)CC2)c(Cl)c1` stands “inactive”; under `O=C(O)[C@@H]1CCCNC1`, “inactive”; under `CN(C)CCNc1oc(COc2ccc(Cl)cc2Cl)nc1C#N`, “inactive”. For the compound `Cc1cc(C)n(-c2nnc(C)n2/N=C/c2ccccc2OCc2ccccc2Cl)n1`, the AC50 is 8.91 µM (active). On the same count and under the same terms, under `COc1ccc(-n2c(-c3ccccc3)nc(=S)c3c2CCCC3)cc1` stands “inactive”; under `CCOc1ccc(C(=O)CCC(=O)O)cc1`, “inactive”.

On to `O=C(O)CNC(=O)c1ccccc1O`, for which the activity, negative = inhibition was 1.11% [at 11.4 µM].

For `Cc1ccc(N=Nc2c(N)n(-c3ccccc3)[nH]c2=O)cc1`, the half-maximal activity concentration (AC50) is 7.94 µM (active).

As to `CN(C)c1ccc(C(c2ccc(N(C)C)cc2)c2ccc([N+](=O)[O-])cc2)cc1`, the activity, negative = inhibition was -7.57% [at 11.4 µM]. With `COc1ccc2c(=O)c(-c3ccccc3C)c(C)oc2c1`, the AC50 was 17.8 µM (active).

Turning to `COc1ccc(NC(=O)N2CCCC3(CCN(C(=O)c4cccc(F)c4)CC3)C2)cc1`, the AC50 entry was “inactive”.

In the case of `Oc1ccc2ccccc2c1C=NCc1c(O)ccc2ccccc12`, the activity, negative = inhibition is -2.74% [at 11.4 µM]. As to `CCNc1ncc2nc(-c3ccc(Cl)cc3)c(=O)n(C[C@H]3CCCO3)c2n1`, the AC50 result is “inactive”. Turning to `O=C1OCCC1Sc1nnnn1-c1ccccc1` (stereo unspecified), the AC50 entry was “inactive”.

In the case of `COCC(=O)N1CCC2(CC1)CCN(C(=O)Nc1cccc(F)c1)CC2`, the AC50 result is “inactive”. On to `Cc1cc(-c2cccc([N+](=O)[O-])c2)nc2ccc3ccccc3c12`, for which the AC50 entry is “inactive”. As for `NNc1nncc2ccccc12`, the AC50 result was “inactive”.

`Clc1ccccc1-c1cc(NCc2ccccc2)ncn1`: the activity, negative = inhibition was 4.07% [at 2.29 µM]. In the case of `Cc1ccccc1C(=O)Nc1cccc(NC(=S)NC(=O)c2cccs2)c1`, the AC50 was 3.55 µM (active). In the case of `O=c1c(-c2ccc(O)cc2)coc2cc(O)ccc12`, the AC50 was 6.31 µM (active). Consider `C#CCCCO/N=C1/C[C@@H](O)[C@@H](O)[C@@H]2[C@@H]3C(=O)N(CCC(=O)OCC)C(=O)[C@H]3CC[C@H]12`, for which the activity, negative = inhibition was 12.8% [at 11.4 µM]. In the case of `COc1ccc(-n2c(=O)c(-c3cccs3)nc3cnc(N4CCN(C)CC4)nc32)cc1`, the AC50 entry was “inactive”.

Take `COCCNC(=O)COc1ccc(Oc2ccccc2)cc1`: the concentration at half-maximal activity (AC50) is 0.316 µM (active).

`CO[C@H]1COC(=O)[C@@H](Cc2ccccc2)NC(=O)[C@@H](C)COC(=O)C/C=C\[C@@H]1C`: the activity, negative = inhibition is 15.1% [at 11.4 µM]. Consider `CCCN[C@@H](C)C(=O)Nc1ccccc1C`, for which the AC50 entry is “inactive”. For the compound `FC(F)(F)c1nnc(-c2ccccc2)nc1Sc1ccccc1`, the AC50 is 7.08 µM (active).

As to `O=C1/C(=C\c2ccccn2)SC(=S)N1Nc1ncc(C(F)(F)F)cc1Cl`, the half-maximal activity concentration (AC50) was 5.01 µM (active). As for `CC(C)CC(=O)Nc1sc2c(c1C#N)CC(C)(C)NC2(C)C`, the AC50 result was “inactive”. In the case of `N#Cc1c(NC(=O)CCN2C(=O)c3ccccc3C2=O)oc(-c2ccccc2)c1-c1ccccc1`, the AC50 is 0.398 µM (active). With `Cc1nc2cnc(N3CCOCC3)nc2n(C)c1=O`, the AC50 result is “inactive”. For the compound `COc1ccc2c(Cl)c(C(=O)NCCCn3ccnc3)sc2c1Cl`, the AC50 is 0.891 µM (active).

In the case of `O=c1cc(CSc2nnc(-c3cccnc3)n2-c2ccccc2F)nc2sccn12`, the AC50 result is “inactive”. Consider `COc1ccc(/C(C)=N/NC(=O)c2ccc(N(C)C)cc2)cc1`, for which the AC50 result was “inactive”. With `CN1C(=O)/C(=N\OC(=O)c2cccc3ccccc23)c2ccccc21`, the AC50 was 2.82 µM (active).
